Bioassay records as filed in PubChem.
Only some compounds are listed: those with a hit (about 17% of all), similar ones and a draw of the others.
TDP1 cell CPT: DT40-hTDP1 cell growth loss with CPT; chicken DT40 Tdp1-/-;hTDP1 cells + 20 nM CPT, ATP luminescence, 48 h; hit rate 12% among 420,000; Potency, µM (series often up to 46.2 µM), without a hit: top-dose activity change, negative = growth inhibition, hits mostly inhibitors; AID 686979; also: % is scaled to controls: 0 for no effect and ±100 for the full control effect; nearly all actives have a fitted effect of over 55% in size
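Cell growth measured by CellTiter-Glo luminescence after a minimum 48 h, 37 C compound exposure with 20 nM CPT in Tdp1-knockout DT40 cells stably expressing hTDP1, seeded 400/well; qHTS titration format.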
HepG2 viability: kills HepG2 cells in TGF-b inhibitor counter-screen; HepG2 CAGA-GFP viability, ATP luminescence, 18 h; AID 588856; hit rate 0.76% among 410,000; Potency, µM (doses to about 46.1 µM), for the others: top-dose activity change, negative = cytotoxicity, hits mostly cytotoxic
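CellTiter-Glo luminescence gave cytotoxicity after 18 hours at 37 degrees C. The cells were HepG2 CAGA-GFP in 1% FBS DMEM, stimulated with 500 pg/mL TGF-beta after compound addition. %Activity was normalised to no-cell wells (complete cell-killing) and DMSO (no toxicity), and curves were fitted and classified.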
HT1080 IDH1KD tx: kills HT-1080 cells with IDH1 knockdown. HT-1080 IDH1 knockdown viability, ATP luminescence, 48 h. Potency, µM (top dose mostly 46.1 µM), without a hit: top-dose activity, negative = toxicity, usual class: cytotoxic. hit rate 2% among 360,000;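 also: 0% = DMSO wells and -100% = cell-free medium wells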
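Knockdown cells (IDH1KD HT-1080) received compounds 2 h after plating at 750 cells/well and were kept 48 h at 37 °C in 5% FBS RPMI. A CellTiter-Glo luminescence read gave % activity for curve fitting.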
DT40 TDP1 no CPT: qHTS for Inhibitors of human tyrosyl-DNA phosphodiesterase 1 (TDP1): qHTS in cells in absence of CPT. DT40 Tdp1-/- hTDP1 cells, no CPT, ATP luminescence, 48 h. hit rate 15% among 420,000. Potency, µM (top dose mostly 46.2 µM), for inactives: at the top dose activity change, negative = growth inhibition, most hits filed as inhibitors; also: % is scaled to controls: 0 for no effect and ±100 for the full control effect; nearly all actives have a fitted effect of over 55% in size
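No-CPT arm: Tdp1-/-;hTDP1 DT40 cells (400/well) plus compounds, incubated ≥48 hr at 37 °C. Readout CellTiter-Glo luminescence.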
HT1080NT lethal: kills 2HG-producing HT-1080-NT fibrosarcoma cells | HT-1080-NT fibrosarcoma viability, CellTiter-Glo ATP luminescence, 48 h | Potency, µM (titrated, usually from 46.1 µM), for the others: at the highest dose activity, negative = less viability, hits mostly cytotoxic | hit rate 1.6% among 360,000;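 also: NT is the 2HG producing partner of a matched IDH1 knockdown line; 0% = DMSO-treated cells and -100% = media-only wells without cells; nearly all actives have a fitted effect of over 55% in size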
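HT-1080-NT fibrosarcoma cells (2HG-overproducing), 750 cells/well in RPMI with 5% FBS, dosed after 2 h and incubated 48 h at 37C. CellTiter-Glo luminescence normalized to DMSO and no-cell wells; concentration-response curves fitted and classed.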
TGFb inhibitor: blocks TGF-b signaling | Potency, µM (highest dose often 46.1 µM), for the others: top-dose activity, negative = inhibition, actives largely listed as inhibitors | HepG2 CAGA-GFP TGF-b/SMAD3 reporter, GFP fluorescence, 18 h; TGF-beta stimulated, 500 pg/mL final | hit rate 1.2% among 410,000; also: % is scaled to controls: 0 for no effect and ±100 for the full control effect; nearly all actives have a fitted effect of over 65% in size
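First, reporter cells (HEPG2 CAGA-GFP) rested 2 h at 37 degrees C. Next, compounds were pinned in and TGF-beta added to 500 pg/mL final. After 18 h, GFP was imaged per cell and summed per well.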
* = called active by the depositor; ? = inconclusive; . = no result shown; [ ] = dose if it differs, or a comment. Calls follow the shape of the dose curve; as a rule, active = well fitted curve in the direction sought with a large enough effect; inconclusive = small, poorly fitted or top-dose-only effect, or another doubt; inactive = no such curve, though single readings can be large; an effect the other way counts as inactive or inconclusive. Potency is read from the fitted curve at half-maximal effect.

SMILES	TDP1 cell CPT	HepG2 viability	HT1080 IDH1KD tx	DT40 TDP1 no CPT	HT1080NT lethal	TGFb inhibitor
CCN(CC)S(=O)(=O)c1ccc(C(=O)NCCSc2c(-c3ccc(C)cc3)[nH]c3ccccc23)cc1	5.8µM*	-5%	.	8.2µM*	.	-3%
O=C(NN1C(=O)/C(=C\c2cccnc2)SC1=S)C(c1ccccc1)c1ccccc1	?	-12%	-13%	26µM*	-2%	-26%
C[C@H](CO)N1C[C@H](C)[C@@H](CN(C)Cc2ccc(F)cc2)Oc2ncc(Br)cc2C1=O	-24%	-28%	15%	?	6%	0%
COc1ccc2sc(-c3ccc(S(C)(=O)=O)cc3)c(C(=O)NCCc3c[nH]c4ccccc34)c2c1	21µM*	-7%	-1%	16µM*	-11%	-8%
Cc1ccc(-c2nnc(N3CCN(c4ccccn4)CC3)c3ccccc23)cc1	?	-47%	?	?	-28%	?
CC(C)=CCC/C(C)=C/CNC(=O)C[C@H]1C[C@H](C(=O)N2CCCCC2)[C@@]2(C)c3[nH]c4cc(CCC(=O)N(C)C)ccc4c3CCN2C1=O	7.3µM*	-47%	-21%	15µM*	-2%	?
Cn1c2ccccc2c(=O)c2cc(C#Cc3ccc(N)cc3)ccc21	?	-18%	-27%	?	-14%	?
COc1ccc(C(C(=O)NC2CCCCC2)n2c(=O)c(-c3ccco3)nc3ccccc32)cc1 (configuration not stated)	?	.	-26%	26µM*	-19%	.
O=C(NCc1ccc(Cl)cc1)C1CCCN(c2ncnc3c2nc2n3CCCCC2)C1 (configuration not stated)	?	-7%	-1%	?	7%	16%
COc1ccc(C(=O)NCCc2nc3ccccc3[nH]2)cc1	-19%	-15%	.	-3%	.	-10%
Cc1ccc(C(=O)N2CCN(c3ccc(N4CCOCC4)nn3)CC2)cc1	-3%	6%	15%	-20%	2%	1%
NC(=S)N/N=C/c1ccc(-c2cc(Cl)ccc2Cl)o1	2.6µM*	-40%	?	3.3µM*	3.2µM*	10µM*
CCN(CC)c1ccc(C(=O)N2CCc3c([nH]c4ccccc34)C2c2ccc(F)cc2)cc1 (configuration not stated)	2.9µM*	-15%	.	?	.	-10%
O=C(/C=C/c1ccccc1O)c1ccco1	18µM*	-57%	?	21µM*	?	?
COc1ccc(-n2nc(C(=O)Nc3cc(C)ccn3)c3c4ccccc4n(C)c3c2=O)cc1	-11%	10%	.	-4%	.	6%
NC(=O)CC(NSc1ccccc1[N+](=O)[O-])C(=O)O (configuration not stated)	16µM*	-1%	-7%	18µM*	1%	8%
O=C(CSc1nc(=O)n(Cc2ccco2)c2c1CCC2)NCc1ccc(F)cc1	-22%	-22%	.	-16%	.	-28%
Cc1c(CC(=O)NCC(C)C)c(=O)oc2cc3c(cc12)CCC(C)(C)O3	16µM*	-14%	-10%	18µM*	4%	0%
CCN(CC)CCNC(=O)c1sc2nc(-c3ccccc3)cn2c1C	-28%	-6%	-9%	?	3%	1%
Cc1noc(Cn2c(=O)c3ccccc3n(CC(=O)Nc3ccccc3C(F)(F)F)c2=O)n1	17%	-1%	.	-21%	.	-8%
C=C1C(=O)C2=CC1CCC(=O)C1(C)CCC(OC(C)=O)C(C)(C)C1CC2O (configuration not stated)	2.1µM*	-98%	5.8µM*	2.1µM*	-24%	2.8µM*
Cc1[nH]nc2nc(SCC(=O)NC3CCCCC3)n(-c3ccc(Br)cc3)c(=N)c12	8.2µM*	6%	?	6.5µM*	-4%	-24%
COc1ccc(C(C)=O)cc1Cn1c(C)c(C(=O)NCCC#N)sc1=O	3%	-10%	25%	?	11%	-13%
COC(=O)c1ccc(C23CC4(C2)[C@H](CN(CC2CCCCC2)[C@@H]4c2ccccc2)C3c2ccccc2)cc1 (some centres not stated)	26µM*	-3%	-4%	?	-1%	19%
Cc1cc(/C=C(\C#N)C(=O)Nc2ccc(Cl)cc2)c(C)n1-c1ccc(N2CCOCC2)c([N+](=O)[O-])c1	7.3µM*	34%	-5%	7.3µM*	-22%	18%
SMILES	TDP1 cell CPT	HepG2 viability	HT1080 IDH1KD tx	DT40 TDP1 no CPT	HT1080NT lethal	TGFb inhibitor
CCOc1ccccc1N(CC(=O)Nc1ccc(S(=O)(=O)N2CCOCC2)cc1)S(=O)(=O)c1ccc(Cl)cc1	?	-19%	-1%	?	0%	-12%
Cc1c(-c2ccccc2Cl)nc2ccccc2c1C(=O)O	0%	2%	2%	-1%	2%	-7%
O=[N+]([O-])c1ccc(N/N=C/c2sc(N3CCOCC3)nc2-c2ccccc2)c(S(=O)(=O)Nc2ccc(Cl)cc2)c1	1.6µM*	6%	4%	1µM*	11%	?
CC(C)(S)C(=O)N[C@@H](CS)C(=O)O	-5%	.	.	3%	.	.
COc1ccc(CC(=O)Nc2cc(S(=O)(=O)Nc3ccc(OC)cc3)ccc2OC)cc1	21µM*	-21%	-3%	21µM*	-12%	-24%
COc1ccc(C(=O)NCCc2cc3ccc(C)c(C)c3[nH]c2=O)cc1OC	?	3%	4%	?	-1%	2%
Cc1nc(-c2ccc(S(=O)(=O)Nc3ccc(Br)cc3Cl)s2)cs1	-4%	-19%	1%	-2%	-5%	?
COc1cccc(CCc2ccccc2OCC(CN(C)C)OC(=O)CCC(=O)O)c1 (configuration not stated)	16µM*	2%	.	11µM*	.	8%
Cn1cnnc1Sc1nc([N+](=O)[O-])nn1C	-1%	-2%	14%	6%	9%	-4%
CCN1CCN(c2cc(C)c3cc(NC(=O)/C=C/c4cccc(Cl)c4)ccc3n2)CC1	5.2µM*	-35%	.	-7%	.	84%
N/C(=N\N=C/c1ccc(F)cc1)N/N=C\c1ccc(F)cc1	?	-131%	1%	?	4%	?
CCCCn1nnnc1C(c1cc2ccccc2o1)N1CCN(CCN(C)C)CC1 (configuration not stated)	?	.	-1%	21µM*	?	.
CC(C)(C)OC(=O)N1CCC[C@H]1C(=O)Nc1ccc(Br)cc1	-7%	9%	-1%	-14%	5%	3%
Oc1ccc(Nc2ccc3ccccc3c2)cc1	18µM*	-2%	?	23µM*	-25%	-5%
CCn1ccnc1CNC(=O)c1cc(COc2ccc(F)cc2F)on1	1%	-4%	13%	4%	11%	8%
Cc1nc(N2CCN(S(=O)(=O)c3cccs3)CC2)c2c(-c3ccccc3)c(C)sc2n1	?	-46%	-21%	13µM*	-8%	-13%
O=c1oc2cc(OCc3c(F)cccc3Cl)ccc2cc1-c1ccccn1	?	3%	9%	?	16%	23%
